PRMT1 inh – blocks human protein arginine methyltransferase 1; Q99873; recombinant PRMT1, activity-based probe fluorescence polarization; inhibition, % at 2.79 µM; 370,000 tested, 1.3% active; AID 652257;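 active means inhibition above about 21% made by adding two undisclosed values, limit read from the data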
TLR4-MyD88 BLA – TLR4-MyD88 interaction inhibition in cells | HeLa CL3-4 TLR4/MyD88 BLA complementation, FRET ratio | inhibition, % at 8.4 µM | O00206+Q99836 | AID 861 | 200,000 tested, 0.18% active; in the data active means inhibition above about 25%;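 further: 0% = vehicle and 100% = reference inhibitor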
NOD2-RIPK2 inh – inhibitors of human NOD2-RIPK2 interaction | O43353 | CHO BLA complementation NOD2-RIPK2, CCF4 ratio | inhibition, % at 4.98 µM | AID 624267 | 360,000 tested, 0.38% active; in the data active means inhibition above about 21%;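 further: 0% = vehicle only and 100% = reference blocker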
TLR9-MyD88 inh – inhibitors of human TLR9-MyD88 binding; CHO BLA complementation TLR9-MyD88, CCF4 FRET ratio; inhibition, % at 4.98 µM; 340,000 tested, 0.21% active; Q9NR96+Q99836;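 active means inhibition above the mean over all tested compounds plus 3 SD, cut at about 21% in these data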;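 further: 0% = DMSO only wells and 100% = clavulanate BLA inhibitor control wells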
ABHD5-PLIN5 inh – ABHD5-PLIN5 protein interaction inhibition. Split G. princeps luciferase complementation, luminescence, 4 h. inhibition, % at 4 µM. 360,000 tested, 0.78% active;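 active means inhibition above the mean inhibition across every tested compound plus 3 SD, cut at about 22% in these data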;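 further: 0% = DMSO only wells and the 100% control is not disclosed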
Exocytosis inh – lytic granule exocytosis inhibition. TALL-104 LAMP-1 surface exposure, flow cytometry; cells stimulated with thapsigargin and PMA. inhibition, % at 10 µM. 360,000 tested, 0.66% active. AID 651702;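 active means inhibition above about 55%, limit read from the data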
PRMT1 inh conf – PRMT1 (human) inhibition, FP confirmation; shares compounds with PRMT1 inh; recombinant His-PRMT1, activity-based probe fluorescence polarization; inhibition, % at 2.79 µM; 3,300 tested, 42% active; AID 687036;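 active means mean inhibition across replicates above the hit cutoff derived for the earlier primary screen, cut at about 22% in these data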
Active calls of the source: *; · = not tested or not shown. An excerpt weighted towards active compounds, which were near 2.6% of everything screened.

SMILES | PRMT1 inh | TLR4-MyD88 BLA | NOD2-RIPK2 inh | TLR9-MyD88 inh | ABHD5-PLIN5 inh | Exocytosis inh | PRMT1 inh conf
O=c1c2c([N+](=O)[O-])cc([N+](=O)[O-])cc2nc2ccccn12 | 0 | · | -4 | -2 | 0 | 3 | ·
O=C(CSc1nnc(-c2ccc(O)cc2)n1Cc1ccco1)c1ccccc1 | 2 | 2 | 9 | 5 | 2 | 4 | ·
COc1ccc(NS(=O)(=O)c2ccc3c(c2)[C@H]2C=CC[C@H]2[C@@H](c2ccc(C(=O)O)cc2)N3)cc1 | 38* | · | 8 | -7 | -17 | -2 | 21*
O=S(=O)(c1cccc(-c2n[nH]c(=S)n2-c2ccc(OC(F)(F)F)cc2)c1)N1CCOCC1 | 27* | · | -5 | -15 | -12 | -11 | 15
Cc1cc(C)c(C)c(S(=O)(=O)N2C(=S)NC(=O)C2C(C)C)c1C (stereo not given) | 28* | 5 | 3 | 2 | -4 | -1 | 6
CC(C)C1Cc2c(C#N)c(N)sc(=S)c2CO1 (stereo not given) | 48* | 6 | -8 | 0 | -5 | 0 | 10
N#C/C(=C/c1ccc(O)c(O)c1)c1nc2ccccc2[nH]1 | 42* | · | -1 | 10 | 5 | -1 | 37*
COc1ccc(CCNC(=O)CSc2nc3[nH]c(=O)cc(O)c3s2)cc1 | 29* | · | -7 | 2 | -10 | -1 | 4
Nc1ncc2c(n1)CC(c1ccco1)CC2=O (stereo not given) | 28* | 2 | 1 | 8 | 13 | -1 | 4
Cc1ccc(S(=O)(=O)N2C[C@H]3C(=O)C[C@@H](c4cccc(Cl)c4)N(S(=O)(=O)c4ccc(C)cc4)[C@H]3C[C@H]2c2cccc(Cl)c2)cc1 | 4 | · | -13 | 5 | 11 | 0 | ·
CCOC(=O)CC[C@@]1(C(=O)OCC)C[C@@H](CC(=O)N2CCCC2)C(=O)N2CCCC=C21 | 0 | · | · | · | · | · | ·
COc1ccc(/C=C2\SC(=S)N(N3C(=O)CCC3=O)C2=O)cc1O | 49* | -7 | -3 | 14 | -23 | 4 | 1
COc1cccc(N2CCN(CC(=O)NCc3ccc(F)cc3)CC2)c1 | 3 | · | · | · | · | · | ·
CC(=O)C1=C(C)Nc2cc(C(F)(F)F)ccc2S1 | 28* | 0 | -2 | -8 | -2 | 5 | 13
O=C1CC(N2CCOCC2)C(=O)N1c1ccccc1Cl (stereo not given) | 26* | -3 | -1 | -2 | 6 | 4 | 2
O=C(CSc1ccc(Br)cc1)NCC1(N2CCCCC2)CCCCC1 | -1 | · | -4 | 3 | -1 | 2 | ·
O=C(C(=O)N1CCN(C(=O)Cc2ccccc2)CC1)c1cccc(C(F)(F)F)c1 | 3 | · | · | · | · | · | ·
c1cc2c(cc1-c1csc(NNC3=NCCCCC3)n1)OCCO2 | 75* | 0 | · | · | · | · | 24*
S=c1nc(C23CC4CC(CC(C4)C2)C3)[nH][nH]1 | 34* | · | -14 | -4 | -7 | -2 | 9
CCC(CC)c1nnc(NC(=O)c2cc(C(=O)OC)cc([N+](=O)[O-])c2)s1 | 29* | -6 | 3 | 5 | -5 | 3 | 20
C/C(C/C(C)=C1/SC(=S)NC1=O)=C1\SC(=S)NC1=O | 40* | 10 | 1 | -3 | -22 | 2 | 24*
O=c1cc(Br)c(O)c(Br)cc1Br | 35* | · | -19 | -7 | 15 | -6 | 39*
CCCOc1ccc(N2C(=O)CC(NCc3ccncc3)C2=O)cc1 (stereo not given) | 1 | 0 | 0 | -9 | -2 | -4 | ·
C[C@]12Cc3ccccc3C1CC1=N[C@@H](C3CCCCC3)O[C@@]13C[C@@H]2C(=O)N3C1CCN(Cc2ccccc2)CC1 (stereo not given in full) | -3 | · | · | · | · | · | ·
c1coc(-c2cc3nc(NCc4ccc5c(c4)OCO5)ccn3n2)c1 | 32* | · | 0 | · | 8 | 3 | 10
Cc1ccc(-n2c(SCC(=O)Nc3ccc(Oc4ccccc4)cc3)nnc2-c2cccc(C)c2)cc1 | 10 | · | · | · | · | · | ·
FC(F)(F)Oc1cccc(Cn2ccc3ccc(-c4ccc5ccn(Cc6cccc(OC(F)(F)F)c6)c5c4)cc32)c1 | -2 | · | · | · | · | · | ·
CC(=O)NC1=NC(=O)/C(=C/c2cc(C)n(-c3ccc(NC(C)=O)cc3)c2C)S1 | 32* | 4 | 5 | -8 | 1 | -1 | -9
